Source: PubChem BioAssay (NCATS)
Values joined by “and” are separate entries in the source; they are usually repeats but may differ in a detail not shown here. Identical values can stand only once. Inconclusive results are not listed. Active and inactive are the calls of the source. Calls follow the shape of the dose curve; as a rule, active = well fitted curve in the direction sought with a large enough effect; inconclusive = small, poorly fitted or top-dose-only effect, or another doubt; inactive = no such curve, though single readings can be large; an effect the other way counts as inactive or inconclusive.

Tests used:
[1] = Cellular Toxicity (caspase-3) Jurkat (AID 655); conditions: Jurkat caspase-3 activation, luminescence, DMSO = 0%, tamoxifen = 100%; at 92.2 µM (top of the series);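 also: cells exposed to compound for 16 h at 37 °C before reading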
Procedure, shortened: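 Luminescent Caspase-Glo 3/7 read-out (20 min, room temperature) after 16 h compound treatment at 37 C of 5000 Jurkat cells per well. AC50 derived by Hill-equation fitting, scaled between DMSO basal and 100 uM tamoxifen stimulation.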

[2] = Cellular Toxicity (caspase-3) HUV-EC-C (AID 656)
Procedure, shortened: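 Luminescent Caspase-Glo 3/7 readout after 16 h, 37 °C compound exposure of HUV-EC-C endothelial cells, 1000 per well, complete medium. AC50 derived by Hill fitting, with DMSO as baseline and 100 uM tamoxifen as full activation.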

[3] = Cellular Toxicity (caspase-3) SHSY5Y (AID 657)
Procedure, shortened: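 Luminescent Caspase-Glo 3/7 read-out, 1 hr room temperature, follows 16 hours of compound treatment of SH-SY5Y cells at 37 °C. Normalization: DMSO basal, 10 uM staurosporine as 100%; AC50 values from Hill-equation concentration-response fits.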

[4] = Cellular Toxicity (caspase-3) BJ (AID 658);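 also: 0% = DMSO basal and 100% = 10 µM staurosporine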
Procedure, shortened: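 Plated BJ cells (1000/well) rested 5 hr, received compound for 16 hr at 37 °C, then Caspase-Glo 3/7 reagent for 1 hr at room temperature before luminescence reading.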

[5] = Cellular Toxicity (caspase-3) MRC-5 (AID 659);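 also: 0% = DMSO basal and 100% = 10 µM staurosporine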
Procedure, shortened: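 Apoptosis readout in MRC-5 cells: luciferase light generated after caspase 3/7 cleaves a peptide-aminoluciferin substrate, measured post 16 hr compound incubation at 37 °C.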

[6] = Cellular Toxicity (caspase-3) Mesangial (AID 660);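 also: combined caspase 3 and 7 activity read by Caspase-Glo luminescence; cells exposed to compound for 16 h before the caspase read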
Procedure, shortened: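 AC50 values come from Hill-equation fits of caspase 3/7 activation, measured as Caspase-Glo luminescence in human glomerular mesangial cells exposed to compound for 16 h at 37 °C; 100% set by 100 uM tamoxifen.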

[7] = Cellular Toxicity (caspase-3) SK-N-SH (AID 661);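 also: 0% = DMSO basal and 100% = 10 µM staurosporine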
Procedure, shortened: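 Apoptosis readout in SK-N-SH neuroblastoma: Caspase-Glo 3/7 luminescence following 16 hr treatment in complete culture medium. Normalization used DMSO and 10 uM staurosporine controls.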

[8] = Cellular Toxicity (caspase-3) H-4-II-E (AID 663);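 also: cells exposed to compound for 16 hr before readout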
Procedure, shortened: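 Caspase 3/7 activation measured in H-4-II-E cells in complete culture medium after 16 hr treatment at 37 °C, using luciferase-coupled substrate readout; AC50 values come from Hill-equation fits of normalized concentration-response data.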

[9] = Cellular Toxicity (caspase-3) Hek293 (AID 664);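 also: cells exposed to compound for 16 h at 37 °C before readout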
Procedure, shortened: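 Apoptosis readout: Caspase-Glo 3/7 signal in human HEK293 cells following 16-hour compound incubation. Responses scaled between DMSO baseline and 100 uM tamoxifen.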

[10] = Cellular Toxicity (caspase-3) N2a (AID 665);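 also: compound exposure lasted 16 h at 37 °C before readout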
Procedure, shortened: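 Concentration-response qHTS: compound-induced caspase-3/7 luminescence in N2a cells (16 h, 37 °C), relative to DMSO and 10 uM staurosporine controls; AC50 obtained using the standard Hill equation.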

[11] = Cellular Toxicity (caspase-3) NIH 3T3 (AID 666);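 also: caspase signal read after 16 h compound exposure; 0% = DMSO basal and 100% = 100 µM tamoxifen stimulation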
Procedure, shortened: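 Activity: caspase-3/7 induction, NIH 3T3 cells, 16 hr treatment at 37°C, luminescent Caspase-Glo detection; AC50 via Hill equation.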

[12] = Cellular Toxicity (caspase-3) Renal Proximal Tubule (AID 667);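 also: cells exposed to compound for 16 hours at 37 °C before detection; 0% = DMSO basal and 100% = 10 µM staurosporine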
Procedure, shortened: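 Caspase 3/7 activation measured by luminescent aminoluciferin release in primary rat proximal tubule cells after 16 hr compound exposure at 37 °C. AC50 from Hill-fitted concentration-response, scaled between DMSO and 10 uM staurosporine.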

[13] = biological target: Guanine nucleotide-binding protein G(i) subunit alpha-1 (Homo sapiens) (UniProt P63096); assay: qHTS Assay for Inhibitors of RGS12 GoLoco Motif Activity (Green Fluorophore) (AID 879);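 also: 0% = labeled peptide with Gαi1 and full inhibition = labeled peptide alone without protein; negative values mean loss of peptide binding seen as reduced polarization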
Chain of Guanine nucleotide-binding protein G(i) subunit alpha-1 (Homo sapiens) (P63096 whole entry, looked up): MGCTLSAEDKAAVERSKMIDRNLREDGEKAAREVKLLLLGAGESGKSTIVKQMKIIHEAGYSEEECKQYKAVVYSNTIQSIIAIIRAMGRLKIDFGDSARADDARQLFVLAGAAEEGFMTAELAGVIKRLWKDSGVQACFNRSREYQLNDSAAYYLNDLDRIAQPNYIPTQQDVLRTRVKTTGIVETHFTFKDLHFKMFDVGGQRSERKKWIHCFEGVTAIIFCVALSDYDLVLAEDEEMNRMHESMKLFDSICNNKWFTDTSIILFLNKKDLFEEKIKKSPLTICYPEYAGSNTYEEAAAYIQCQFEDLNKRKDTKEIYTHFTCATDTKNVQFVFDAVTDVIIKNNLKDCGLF
Procedure, shortened: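 A drop in FITC polarization marked displacement of the FITC-tagged RGS12 GoLoco peptide (10 nM) from Gαi1 (50 nM). Compounds were incubated 10 min at room temperature in Tris pH 7.5 buffer containing 150 mM NaCl, 0.1 mM GDP and 0.05% NP40; unlabeled peptide titration served as control.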

[14] = biological target: Cytochrome P450 3A4 (Homo sapiens) (UniProt P08684); assay: qHTS Assay for Inhibitors and Substrates of Cytochrome P450 3A4 (AID 884); also: % is scaled to controls: 0 for no effect and ±100 for the full control effect; nearly all actives have a fitted effect of over 50% in size
Chain of Cytochrome P450 3A4 (Homo sapiens) (P08684 whole entry, looked up): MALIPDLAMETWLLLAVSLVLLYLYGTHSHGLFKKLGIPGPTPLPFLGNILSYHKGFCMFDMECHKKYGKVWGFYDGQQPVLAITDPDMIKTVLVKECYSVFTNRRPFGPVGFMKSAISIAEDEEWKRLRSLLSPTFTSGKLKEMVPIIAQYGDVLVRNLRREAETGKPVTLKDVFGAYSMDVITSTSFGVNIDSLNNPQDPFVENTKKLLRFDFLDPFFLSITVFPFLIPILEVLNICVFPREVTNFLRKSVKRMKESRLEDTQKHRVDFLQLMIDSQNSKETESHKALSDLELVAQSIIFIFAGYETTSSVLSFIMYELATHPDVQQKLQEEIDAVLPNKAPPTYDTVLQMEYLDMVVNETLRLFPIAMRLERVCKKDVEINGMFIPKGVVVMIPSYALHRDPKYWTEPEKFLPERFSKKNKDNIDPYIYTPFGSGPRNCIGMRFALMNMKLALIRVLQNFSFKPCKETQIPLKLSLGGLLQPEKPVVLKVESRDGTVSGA
Procedure, shortened: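 Luminescent readout of luciferin produced by CYP3A4 (20 nM) dealkylation of Luciferin-PPXE, 25 uM (its KM). NADPH-driven reaction ran 60 min at RT after 10 min compound preincubation; data scaled to 57 uM ketoconazole as 100% inhibition.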

[15] = biological target: Cytochrome P450 2C9 (Homo sapiens) (UniProt P11712); assay: qHTS Assay for Inhibitors and Substrates of Cytochrome P450 2C9 (AID 883); also: % is scaled to controls: 0 for no effect and ±100 for the full control effect; nearly all actives have a fitted effect of over 60% in size
Chain of Cytochrome P450 2C9 (Homo sapiens) (P11712 whole entry, looked up): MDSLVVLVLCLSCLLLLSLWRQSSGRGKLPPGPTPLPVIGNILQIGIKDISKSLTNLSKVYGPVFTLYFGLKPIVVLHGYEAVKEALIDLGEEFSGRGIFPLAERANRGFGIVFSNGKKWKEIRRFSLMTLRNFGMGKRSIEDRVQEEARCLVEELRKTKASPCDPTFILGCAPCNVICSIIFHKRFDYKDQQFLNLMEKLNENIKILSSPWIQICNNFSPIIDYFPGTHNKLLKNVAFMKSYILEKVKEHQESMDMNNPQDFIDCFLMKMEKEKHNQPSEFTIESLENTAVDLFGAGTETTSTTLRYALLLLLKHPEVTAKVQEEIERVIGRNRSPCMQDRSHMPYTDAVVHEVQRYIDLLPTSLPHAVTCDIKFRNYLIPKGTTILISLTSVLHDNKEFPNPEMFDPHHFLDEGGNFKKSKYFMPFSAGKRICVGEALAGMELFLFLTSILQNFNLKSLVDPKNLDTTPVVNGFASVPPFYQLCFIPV
Procedure, shortened: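 Human CYP2C9 (10nM) hydroxylated Luciferin-H (100uM, at its KM) to luciferin in 25mM KPO4. Compound was preincubated 10 min at 37C, then NADPH regeneration started a 60 min reaction at 37C. Luminescence was read after detection reagent, normalized to 57uM sulphaphenazole.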

[16] = biological target: Cytochrome P450 2D6 (Homo sapiens) (UniProt P10635); assay: qHTS Assay for Inhibitors and Substrates of Cytochrome P450 2D6 (AID 891);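 also: luciferin methyl ether substrate demethylated by CYP2D6 with NADPH regeneration; % is scaled to controls: 0 for no effect and ±100 for the full control effect; nearly all actives have a fitted effect of over 60% in size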
Chain of Cytochrome P450 2D6 (Homo sapiens) (P10635 whole entry, looked up): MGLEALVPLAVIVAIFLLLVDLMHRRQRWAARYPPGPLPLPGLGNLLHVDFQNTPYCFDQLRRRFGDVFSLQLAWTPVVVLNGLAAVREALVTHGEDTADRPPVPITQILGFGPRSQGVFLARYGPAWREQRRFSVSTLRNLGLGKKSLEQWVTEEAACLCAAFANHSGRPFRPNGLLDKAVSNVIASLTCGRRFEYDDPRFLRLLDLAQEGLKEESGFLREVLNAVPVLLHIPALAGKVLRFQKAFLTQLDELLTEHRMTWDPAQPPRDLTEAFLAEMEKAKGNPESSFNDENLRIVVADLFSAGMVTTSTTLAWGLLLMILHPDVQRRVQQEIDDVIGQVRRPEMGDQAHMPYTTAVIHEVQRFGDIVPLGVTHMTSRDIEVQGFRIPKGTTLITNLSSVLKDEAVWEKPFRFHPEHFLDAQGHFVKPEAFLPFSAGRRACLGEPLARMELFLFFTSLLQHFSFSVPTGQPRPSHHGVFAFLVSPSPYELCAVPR
Procedure, shortened: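 Luminescent read-out of luciferin formed by 5 nM human CYP2D6 demethylating 30 uM Luciferin-ME EGE (Km level) over 60 min at room temperature after NADPH regeneration addition. Data normalized to full inhibition by 1.43 uM quinidine.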

[17] = biological target: Cytochrome P450 2C19 (Homo sapiens) (UniProt P33261); assay: qHTS Assay for Inhibitors and Substrates of Cytochrome P450 2C19 (AID 899); also: % is scaled to controls: 0 for no effect and ±100 for the full control effect; nearly all actives have a fitted effect of over 60% in size
Chain of Cytochrome P450 2C19 (Homo sapiens) (P33261 whole entry, looked up): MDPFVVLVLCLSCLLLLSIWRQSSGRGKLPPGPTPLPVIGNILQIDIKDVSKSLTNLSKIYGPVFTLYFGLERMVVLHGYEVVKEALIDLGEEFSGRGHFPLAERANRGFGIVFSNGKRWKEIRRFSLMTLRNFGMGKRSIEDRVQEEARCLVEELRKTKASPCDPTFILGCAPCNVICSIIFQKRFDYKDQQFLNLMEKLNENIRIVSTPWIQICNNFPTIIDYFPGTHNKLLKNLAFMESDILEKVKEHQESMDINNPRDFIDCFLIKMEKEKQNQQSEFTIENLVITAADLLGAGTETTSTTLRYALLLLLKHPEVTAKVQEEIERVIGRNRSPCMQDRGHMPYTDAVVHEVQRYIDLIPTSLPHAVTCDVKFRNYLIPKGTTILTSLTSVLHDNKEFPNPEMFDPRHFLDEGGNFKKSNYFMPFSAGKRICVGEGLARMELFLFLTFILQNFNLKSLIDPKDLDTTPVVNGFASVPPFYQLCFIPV
Procedure, shortened: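 Human CYP2C19 (5nM) with Luciferin-H EGE at 10uM (its KM) in 50mM KPO4 was preincubated with compound for 10 min at 37C. NADPH regeneration started a 60 min 37C reaction. Luciferin was read by luminescence, normalized to 57uM ketoconazole.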

[18] = Confirmation and Secondary Assay for Modulators of Hemoglobin Beta Chain Splicing at IVS2 654 locus (AID 910);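 also: per-well total GFP intensity by laser scanning cytometry after 2-day treatment; % of control where 0% means no effect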
Procedure, shortened: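 HeLa cells stably carrying EGFP interrupted by mutant beta-globin IVS2-654 intron (CMV-driven) were treated with compound for 2 days at 37C; corrected splicing was scored as total peak GFP intensity per well (488 nm excitation, 500-520 nm emission).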

C[C@]12CCC(=O)C=C1CC[C@@H]1[C@@H]2CC[C@]2(C)C(=O)CC[C@@H]12
inactive: caspase-3 activation [1] 7.89% and 0.322% | Potency [2] | outcome [3] | outcome [4] | outcome [5] | outcome [6] | outcome [7] | outcome [8] | outcome [9] | outcome [10] | outcome [11] | outcome [12] | outcome [13] | Potency [14]

O=P1(N(CCCl)CCCl)NCCCO1 (configuration not stated)
inactive: caspase-3 activation [1] -0.663% | Potency [2] | outcome [3] | outcome [4] | outcome [5] | outcome [6] | outcome [7] | outcome [8] | outcome [9] | outcome [10] | outcome [11] | outcome [12] | outcome [13] | outcome [15] | Potency [14] | Potency [16] | Potency [17] | outcome [18]

Nc1ccccc1
inactive: caspase-3 activation [1] -1.64% | Potency [2] | outcome [3] | outcome [4] | outcome [5] | outcome [6] | outcome [7] | outcome [8] | outcome [9] | outcome [10] | outcome [11] | outcome [12] | Potency [14]

CCCCC/C=C\C/C=C\C/C=C\C/C=C\CCCC(=O)NCC(=O)O
inactive: outcome [13]

CCC(C)(C)c1ccc(O)cc1
inactive: caspase-3 activation [1] -1.04% | Potency [2] | outcome [3] | outcome [4] | outcome [5] | outcome [6] | outcome [7] | outcome [8] | outcome [9] | outcome [10] | outcome [11] | outcome [12] | Potency [14]

C[C@]1(O)CC[C@H]2[C@@H]3CCC4=CC(=O)CC[C@]4(C)[C@@]3(F)[C@@H](O)C[C@@]21C
inactive: caspase-3 activation [1] -1.66% | Potency [2] | outcome [3] | outcome [4] | outcome [5] | outcome [6] | outcome [7] | outcome [8] | outcome [9] | outcome [10] | outcome [11] | outcome [12] | Potency [14]

CCCC(C)(COC(N)=O)COC(N)=O
inactive: caspase-3 activation [1] 0.151% | Potency [2] | outcome [3] | outcome [4] | outcome [5] | outcome [6] | outcome [7] | outcome [8] | outcome [9] | outcome [10] | outcome [11] | outcome [12] | Potency [14]

COP(=S)(OC)Oc1ccc(SC)c(C)c1
inactive: caspase-3 activation [1] 0.672% | Potency [2] | outcome [3] | outcome [4] | outcome [5] | outcome [6] | outcome [7] | outcome [8] | outcome [9] | outcome [10] | outcome [11] | outcome [12] | outcome [18]

COC(=O)C(c1ccccc1)C1CCCCN1 (configuration not stated)
inactive: caspase-3 activation [1] 0.101% | Potency [2] | outcome [3] | outcome [4] | outcome [5] | outcome [6] | outcome [7] | outcome [8] | outcome [9] | outcome [10] | outcome [11] | outcome [12] | Potency [14]

C[C@]12CCC(=O)C=C1CC[C@@H]1[C@@H]2CC[C@@]2(C)[C@H]1CC[C@]2(C)O
inactive: caspase-3 activation [1] 22.4% | Potency [2] | outcome [3] | outcome [4] | outcome [5] | outcome [6] | outcome [7] | outcome [8] | outcome [9] | outcome [10] | outcome [11] | outcome [12] | Potency [14]

NCCc1ccc(O)cc1
inactive: caspase-3 activation [1] 3.49% | Potency [2] | outcome [3] | outcome [4] | outcome [5] | outcome [6] | outcome [7] | outcome [8] | outcome [9] | outcome [10] | outcome [12] | outcome [13] | Potency [14] | Potency [17] | outcome [18]

Nc1ccccc1C(=O)O
inactive: caspase-3 activation [1] -0.541% | Potency [2] | outcome [3] | outcome [4] | outcome [5] | outcome [6] | outcome [7] | outcome [8] | outcome [9] | outcome [10] | outcome [11] | outcome [12] | Potency [14]
